The nature of assay [1]: ATG_PXRE_CIS: Attagene CIS-FACTORIAL HepG2 Assay for human Pregnane X Receptor Element (PXRE) (AID 2282957). The settings on record: HepG2 Attagene CIS-FACTORIAL PXRE reporter, mRNA; actives raise or lower the signal. The essentials:
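Transfect HepG2 with MRTUs (cis promoter elements); dose chemical, incubate 24 h; isolate RNA, RT with oligo(dT), PCR, 6-FAM label, HpaI cut, CE. Gain/loss fit vs DMSO.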

A short description of assay [2]: ATG_PPRE_CIS: Attagene CIS-FACTORIAL HepG2 Assay for human Peroxisome Proliferator-activated Response Element (PPRE) (AID 2282958). Conditions: HepG2 PPRE cis-element reporter, Attagene transcription factor profiling; actives raise or lower the signal. In a few lines:
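Endogenous PPRE-driven transcription is measured in HepG2 cells carrying transfected multi-reporter constructs. Reporter transcripts are quantified by RT-PCR, HpaI digestion and capillary electrophoresis 24 h after dosing. DMSO baseline, bidirectional fit.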

Assay [3] can be described thus: ATG_RORE_CIS: Attagene CIS-FACTORIAL HepG2 Assay for human RAR-related Orphan Receptor Element (RORE) (AID 2282959). The settings on record: HepG2 Attagene cis-factorial RORE reporter, mRNA; actives raise or lower the signal. In a few lines:
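RORE reporter transcripts reflecting endogenous factor activity were read after 24 h compound exposure of transfected HepG2 cells, using reverse transcription, PCR, fluorescent labelling and capillary electrophoresis sizing. Gain or loss fitted against DMSO.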

Assay [4] can be described thus: ATG_Sox_CIS: Attagene CIS-FACTORIAL HepG2 Assay for human SRY-box transcription factor (SOX) (AID 2282960). The settings on record: HepG2 Attagene cis-factorial SOX reporter, mRNA; actives raise or lower the signal. The essentials:
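Reporter transcripts, measured by RT-PCR and capillary electrophoresis of labelled fragments, report endogenous SOX transcription factor activity. Transiently transfected human HepG2 cells receive chemical for 24 h; changes in either direction are fitted relative to DMSO.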

The target in assay [5] is Transcription factor Sp1 (Homo sapiens) (UniProt P08047). In words: ATG_Sp1_CIS: Attagene CIS-FACTORIAL HepG2 Assay for human Specificity Protein 1 (Sp1) (AID 2282961). The settings on record: HepG2 Sp1 cis-reporter transcription, actives raise or lower the signal. In a few lines: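 Read-out is reporter transcript level, measured by RT-PCR and fluorescent capillary electrophoresis after 24 h chemical treatment. System: transiently transfected HepG2 cells reporting endogenous transcription factor activity; gain or loss fitted against DMSO baseline.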

Assay [6] in a line: ATG_SREBP_CIS: Attagene CIS-FACTORIAL HepG2 Assay for human Sterol Regulatory Element Binding (SREBP) (AID 2282962). Conditions: HepG2 Attagene cis-factorial SREBP reporter, mRNA; actives raise or lower the signal. In a few lines: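 HepG2 cells transiently transfected with multiplexed cis-element reporter units report endogenous transcription factor activity. After 24 h of chemical exposure, reporter mRNA was quantified by RT-PCR, 6-FAM labelling, HpaI digestion and capillary electrophoresis; bidirectional fits used DMSO as baseline.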

The target of assay [7] is Signal transducer and activator of transcription 3 (Homo sapiens) (UniProt P40763). In words: ATG_STAT3_CIS: Attagene CIS-FACTORIAL HepG2 Assay for human Signal Transducer and Activator of Transcription 3 (STAT3) (AID 2282963). The settings on record: HepG2, Attagene cis-factorial STAT3 reporter transcription; actives raise or lower the signal. The essentials:
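Transcript-level reporter assay. HepG2 transient MRTU transfection, 24 h exposure, fluorescence detection after RT-PCR and CE; DMSO baseline.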

Assay [8] in a line: ATG_TA_CIS: Attagene CIS-FACTORIAL HepG2 Assay for human TA Basal Promoter (AID 2282964). Conditions: HepG2 Attagene CIS-factorial TA basal promoter reporter; actives raise or lower the signal. In a few lines: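 Read-out: fluorescent reporter-transcript fragments resolved by capillary electrophoresis after RT-PCR and HpaI digestion. Source: HepG2 cells carrying transiently transfected multi-reporter cis constructs, treated 24 h. Endpoint fitted bidirectionally relative to DMSO.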

Assay [9] is described as follows: ATG_TCF_b_cat_CIS: Attagene CIS-FACTORIAL HepG2 Assay for human T-Cell-Factor with beta-catenin (TCF/b-cat) (AID 2282965). Conditions: HepG2 TCF/beta-catenin cis-reporter transcription, actives raise or lower the signal. The essentials:
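HepG2 cells transiently transfected with multiple cis-promoter-regulated reporter transcription units, so endogenous transcription factor activity is measured. Reporter mRNA read 24 hours after dosing by RT-PCR, fluorescent labelling and capillary electrophoresis; bidirectional fitting against DMSO.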

Assay [10] is described as follows: ATG_TAL_CIS: Attagene CIS-FACTORIAL HepG2 Assay for human TAL Basal Promoter (AID 2282966).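 Also: background control endpoint measuring basal TAL promoter reporter mRNA not a specific factor.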 The settings on record: HepG2 Attagene cis-factorial TAL promoter reporter; actives raise or lower the signal. The essentials: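 Fluorescence of labelled reporter cDNA fragments, resolved by capillary electrophoresis, gave the readout. Human HepG2 liver cells carried transiently transfected cis-element reporter units and were treated for 24 hours; activity was fitted bidirectionally against DMSO.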

A short description of assay [11]: ATG_TGFb_CIS: Attagene CIS-FACTORIAL HepG2 Assay for human Transforming Growth Factor (TGF) (AID 2282967). The settings on record: HepG2 Attagene CIS TGFb reporter, mRNA transcription; actives raise or lower the signal. The essentials: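 Transient MRTU transfection of HepG2 (FuGene 6). Dose 24 h. TriZol RNA, oligo(dT) RT, PCR, 6-FAM primer extension, HpaI cut, CE. Bidirectional fit, DMSO = baseline.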

Assay [12] in a line: ATG_VDRE_CIS: Attagene CIS-FACTORIAL HepG2 Assay for human Vitamin D Receptor Element (VDRE) (AID 2282968). Conditions: HepG2 VDRE cis-reporter transcription, actives raise or lower the signal. In a few lines: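 RT-PCR/CE readout of reporter mRNA; HepG2, transient transfection, 24 h dosing; DMSO baseline; bidirectional analysis.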
Assay [13] addresses Nuclear receptor subfamily 1 group I member 3 (Homo sapiens) (UniProt Q14994). In words: ATG_CAR_TRANS: Attagene TRANS-FACTORIAL HepG2 Assay for human Constitutive Androstane Receptor (CAR) (AID 2282969; active = hit-call score of the fitted dose curve at least 0.9, where 1 is the maximum;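 also: activators raise reporter mRNA above DMSO so AC50 marks induction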). Conditions: HepG2 Attagene TRANS-FACTORIAL CAR reporter. The essentials: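 HepG2 cells transiently transfected with multiplexed GAL4-UAS reporter units expressing chimeric NR-Gal4 proteins; compound exposure 24 h. Reporter mRNA measured by RT-PCR, 6-FAM labelling, HpaI digestion and capillary electrophoresis; gain-of-signal fitted against DMSO baseline.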

Assay [14] has as its target X-box-binding protein 1 (Homo sapiens) (UniProt P17861). In words: ATG_Xbp1_CIS: Attagene CIS-FACTORIAL HepG2 Assay for human X-box Binding Protein 1 (XBP1) (AID 2282972). The settings on record: HepG2 XBP1 cis-element reporter, Attagene multiplex; actives raise or lower the signal. In a few lines: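 HepG2 cells transiently transfected with cis-regulated multiple reporter transcription units; endogenous transcription factor activity measured 24 hours after chemical dosing. Reporter mRNA quantified by RT-PCR, 6-FAM primer extension, HpaI digestion and capillary electrophoresis; bidirectional fitting versus DMSO.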

Assay [15] in a line: ATG_M_19_TRANS: Attagene TRANS-FACTORIAL HepG2 Assay for M19 Transcription Factor (Internal Marker) (AID 2282974; active = hit-call score of the fitted dose curve at least 0.9, where 1 is the maximum). Conditions: HepG2 Attagene TRANS-FACTORIAL M19 internal marker reporter. The essentials:
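Background-control readout: after 24 h chemical exposure of transfected HepG2 carrying GAL4-driven reporter units, RNA was reverse-transcribed, amplified, fluorescently labeled and sized by capillary electrophoresis; gain-of-signal fit against DMSO.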

The nature of assay [16]: ATG_GAL4_TRANS: Attagene TRANS-FACTORIAL HepG2 Assay for GAL4 (Internal Marker) (AID 2282976; active = hit-call score of the fitted dose curve at least 0.9, where 1 is the maximum). Conditions: HepG2 Attagene TRANS GAL4 internal marker reporter. In a few lines: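 First, HepG2 cells were transfected with reporter units under GAL4-UAS control. Next, they were treated with chemical for 24 h. Finally, RNA was reverse-transcribed, PCR-amplified, FAM-labelled and resolved by capillary electrophoresis, with induction scored against DMSO.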

Assay [17] addresses Paired box protein Pax-6 (Homo sapiens) (UniProt P26367). In words: ATG_Pax6_CIS: Attagene CIS-FACTORIAL HepG2 Assay for human Paired Box 6 (PAX6) (AID 2282956). Conditions: HepG2 CIS-FACTORIAL PAX6 reporter transcription, RNA readout; actives raise or lower the signal. In a few lines:
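HepG2 cells transiently transfected with multiplexed cis-promoter reporter units (endogenous TF activity) were dosed for 24 h. Reporter mRNA was quantified by RT-PCR, 6-FAM labeling, HpaI digestion and capillary electrophoresis; bidirectional fitting versus DMSO baseline.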

The target in assay [18] is Estrogen receptor (Homo sapiens) (UniProt P03372). In words: ATG_ERa_TRANS: Attagene TRANS-FACTORIAL HepG2 Assay for human Estrogen Receptor alpha (ERa) (AID 2282970; active = hit-call score of the fitted dose curve at least 0.9, where 1 is the maximum). The settings on record: HepG2 Attagene TRANS ERa GAL4 reporter, mRNA. The essentials: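 Human liver HepG2, transient transfection of multiple GAL4-UAS reporter units; TRANS format (exogenous NR-Gal4 chimera). 24 h dosing. Readout: reporter mRNA, RT-PCR, 6-FAM primer extension, HpaI digest, capillary electrophoresis. Positive direction vs DMSO.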

Assay [19] addresses Steroid hormone receptor ERR1 (Homo sapiens) (UniProt P11474). In words: ATG_ERRa_TRANS: Attagene TRANS-FACTORIAL HepG2 Assay for human Estrogen-Related Receptor alpha (ERRa) (AID 2282971; active = hit-call score of the fitted dose curve at least 0.9, where 1 is the maximum). Conditions: HepG2 Attagene TRANS reporter, ERRa transactivation. The essentials: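 Reporter transcript induction was quantified by RT-PCR and capillary electrophoresis of FAM-labelled, HpaI-cut products after 24 h treatment of HepG2 cells carrying transiently transfected GAL4-UAS reporter units and an exogenous ERRa-Gal4 fusion; activity scored as increase over DMSO.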

Inconclusive results are not listed. Activity calls are given as the source filed them. The calls were made as follows, unless noted: active = hit-call score of the fitted dose curve at least 0.9, where 1 is the maximum; inactive = score below 0.9.

This is an account of results in PubChem BioAssay (EPA / NIEHS).

Sequence of Estrogen receptor (Homo sapiens) (P03372 whole entry, looked up, the tested form may be a part): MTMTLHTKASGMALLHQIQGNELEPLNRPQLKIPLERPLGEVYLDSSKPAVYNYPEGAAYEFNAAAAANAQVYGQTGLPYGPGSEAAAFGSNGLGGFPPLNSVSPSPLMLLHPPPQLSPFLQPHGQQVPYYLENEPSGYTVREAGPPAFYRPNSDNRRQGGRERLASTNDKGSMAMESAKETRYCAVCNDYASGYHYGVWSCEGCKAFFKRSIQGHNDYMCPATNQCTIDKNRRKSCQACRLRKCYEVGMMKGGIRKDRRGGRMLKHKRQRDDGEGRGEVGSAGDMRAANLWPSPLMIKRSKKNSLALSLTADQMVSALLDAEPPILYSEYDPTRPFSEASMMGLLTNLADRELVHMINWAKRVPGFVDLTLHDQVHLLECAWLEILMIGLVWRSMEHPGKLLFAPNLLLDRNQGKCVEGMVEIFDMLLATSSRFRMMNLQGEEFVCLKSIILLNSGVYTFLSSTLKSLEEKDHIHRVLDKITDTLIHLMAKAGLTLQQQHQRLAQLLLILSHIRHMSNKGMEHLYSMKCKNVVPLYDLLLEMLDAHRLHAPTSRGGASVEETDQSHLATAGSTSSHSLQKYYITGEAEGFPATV
Sequence of Transcription factor Sp1 (Homo sapiens) (P08047 whole entry, looked up): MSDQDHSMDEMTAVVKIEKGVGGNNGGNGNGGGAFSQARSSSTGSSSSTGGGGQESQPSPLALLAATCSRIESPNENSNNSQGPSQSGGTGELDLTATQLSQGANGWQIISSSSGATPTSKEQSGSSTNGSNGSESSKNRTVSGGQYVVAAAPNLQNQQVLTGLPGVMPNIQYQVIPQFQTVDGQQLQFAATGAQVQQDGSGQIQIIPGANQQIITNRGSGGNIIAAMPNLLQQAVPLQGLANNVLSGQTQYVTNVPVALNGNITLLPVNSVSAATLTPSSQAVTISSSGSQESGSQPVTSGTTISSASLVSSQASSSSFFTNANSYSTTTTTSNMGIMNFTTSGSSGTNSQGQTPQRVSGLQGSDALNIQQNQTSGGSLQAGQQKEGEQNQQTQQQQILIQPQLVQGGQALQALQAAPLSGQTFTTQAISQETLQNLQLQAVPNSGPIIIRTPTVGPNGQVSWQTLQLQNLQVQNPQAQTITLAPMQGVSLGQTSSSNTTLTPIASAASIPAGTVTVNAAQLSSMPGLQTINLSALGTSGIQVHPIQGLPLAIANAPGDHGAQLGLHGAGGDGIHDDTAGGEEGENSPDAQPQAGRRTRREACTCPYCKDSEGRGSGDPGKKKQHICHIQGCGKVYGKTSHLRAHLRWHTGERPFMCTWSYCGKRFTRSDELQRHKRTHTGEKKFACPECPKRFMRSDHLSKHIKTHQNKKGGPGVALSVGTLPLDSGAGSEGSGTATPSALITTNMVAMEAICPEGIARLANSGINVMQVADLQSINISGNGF
Sequence of Paired box protein Pax-6 (Homo sapiens) (P26367 whole entry, looked up): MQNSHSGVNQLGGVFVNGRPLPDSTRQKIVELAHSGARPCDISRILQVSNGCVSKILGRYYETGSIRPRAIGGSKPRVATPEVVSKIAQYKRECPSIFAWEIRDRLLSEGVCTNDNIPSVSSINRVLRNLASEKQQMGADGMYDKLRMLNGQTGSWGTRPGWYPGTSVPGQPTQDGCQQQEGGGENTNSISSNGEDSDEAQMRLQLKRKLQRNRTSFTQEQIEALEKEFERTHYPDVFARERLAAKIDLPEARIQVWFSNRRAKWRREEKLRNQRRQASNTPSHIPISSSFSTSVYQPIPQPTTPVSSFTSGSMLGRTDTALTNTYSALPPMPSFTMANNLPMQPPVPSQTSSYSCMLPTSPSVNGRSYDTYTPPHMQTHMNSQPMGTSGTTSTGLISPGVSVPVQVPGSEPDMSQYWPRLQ
Sequence of X-box-binding protein 1 (Homo sapiens) (P17861 whole entry, looked up): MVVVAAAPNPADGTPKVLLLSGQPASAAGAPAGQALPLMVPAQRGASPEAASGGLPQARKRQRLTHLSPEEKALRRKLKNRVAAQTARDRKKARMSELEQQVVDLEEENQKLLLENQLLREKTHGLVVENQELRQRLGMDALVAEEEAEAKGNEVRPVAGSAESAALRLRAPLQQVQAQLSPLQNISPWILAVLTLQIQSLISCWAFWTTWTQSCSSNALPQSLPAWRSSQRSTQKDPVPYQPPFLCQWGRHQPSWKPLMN
Sequence of Signal transducer and activator of transcription 3 (Homo sapiens) (P40763 whole entry, looked up): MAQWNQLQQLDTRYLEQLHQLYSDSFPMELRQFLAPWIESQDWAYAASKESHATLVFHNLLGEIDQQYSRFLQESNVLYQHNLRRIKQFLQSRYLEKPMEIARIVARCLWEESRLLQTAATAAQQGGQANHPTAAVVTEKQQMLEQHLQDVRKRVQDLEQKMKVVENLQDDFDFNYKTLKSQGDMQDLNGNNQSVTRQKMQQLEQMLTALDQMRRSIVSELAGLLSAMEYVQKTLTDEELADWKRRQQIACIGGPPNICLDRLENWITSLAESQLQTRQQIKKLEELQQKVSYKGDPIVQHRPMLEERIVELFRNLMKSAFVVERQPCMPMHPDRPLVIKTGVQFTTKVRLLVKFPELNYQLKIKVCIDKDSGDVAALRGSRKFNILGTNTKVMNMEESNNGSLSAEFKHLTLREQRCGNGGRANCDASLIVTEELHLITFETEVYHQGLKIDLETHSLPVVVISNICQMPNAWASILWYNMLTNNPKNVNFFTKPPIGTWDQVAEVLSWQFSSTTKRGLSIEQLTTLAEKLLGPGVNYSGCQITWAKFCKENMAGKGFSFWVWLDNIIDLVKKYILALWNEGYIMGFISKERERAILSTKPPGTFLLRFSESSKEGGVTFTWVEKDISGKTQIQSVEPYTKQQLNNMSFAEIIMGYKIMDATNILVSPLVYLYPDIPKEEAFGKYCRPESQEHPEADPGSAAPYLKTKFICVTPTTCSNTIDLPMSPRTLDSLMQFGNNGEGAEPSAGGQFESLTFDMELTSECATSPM
Sequence of Steroid hormone receptor ERR1 (Homo sapiens) (P11474 whole entry, looked up, the tested form may be a part): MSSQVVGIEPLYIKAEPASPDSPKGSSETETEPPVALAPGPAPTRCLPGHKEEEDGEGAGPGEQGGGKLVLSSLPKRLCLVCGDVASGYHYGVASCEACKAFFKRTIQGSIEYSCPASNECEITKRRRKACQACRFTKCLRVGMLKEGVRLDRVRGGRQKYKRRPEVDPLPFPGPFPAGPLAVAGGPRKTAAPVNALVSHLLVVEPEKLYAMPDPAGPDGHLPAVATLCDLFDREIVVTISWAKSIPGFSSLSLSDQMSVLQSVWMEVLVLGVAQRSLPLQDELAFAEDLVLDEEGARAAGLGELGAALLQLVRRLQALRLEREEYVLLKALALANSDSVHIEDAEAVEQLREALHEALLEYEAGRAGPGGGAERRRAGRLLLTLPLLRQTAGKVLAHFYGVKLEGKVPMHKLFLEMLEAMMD
Sequence of Nuclear receptor subfamily 1 group I member 3 (Homo sapiens) (Q14994 whole entry, looked up, the tested form may be a part): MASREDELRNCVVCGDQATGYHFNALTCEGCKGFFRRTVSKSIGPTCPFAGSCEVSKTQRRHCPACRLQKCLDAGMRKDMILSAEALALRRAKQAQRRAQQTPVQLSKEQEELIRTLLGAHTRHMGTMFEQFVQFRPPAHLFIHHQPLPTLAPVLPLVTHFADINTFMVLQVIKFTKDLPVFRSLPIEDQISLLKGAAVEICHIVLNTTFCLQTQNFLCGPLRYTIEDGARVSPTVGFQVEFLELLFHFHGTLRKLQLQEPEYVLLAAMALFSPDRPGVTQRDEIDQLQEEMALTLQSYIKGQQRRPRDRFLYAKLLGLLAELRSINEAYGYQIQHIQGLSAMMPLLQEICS

As to `C=C(C)CCCC`, the call in [1], in assay [2], in [3], in assay [4], in [5] and in [6] was inactive. Besides, the outcome in assay [7], in assay [8], in [9], in [10], in assay [11] and in [12] was inactive. The call in assay [13], in assay [14], in assay [15] and in assay [16] was inactive.

Take `OCCCc1cccnc1`: the outcome in assay [17], in assay [1], in assay [2], in assay [4], in assay [5] and in [6] was inactive. Also, the outcome in [7], in assay [10], in assay [11], in [12], in [18] and in assay [14] was inactive. Further, the result in [16] was inactive.

For `O=c1cccc[nH]1`, the call in assay [17], in assay [1], in assay [2], in [4], in assay [5] and in assay [6] was inactive. Also, the molecule was called inactive in [7], in [8], in assay [9], in [10], in assay [11] and in assay [12]. The result in [19], in assay [14] and in assay [15] was inactive.

Regarding `Cc1cc(C)c(O)c(C(C)(C)C)c1`, the AC50 (in general, the midpoint of the concentration-response curve, whichever way the signal moves) in [1] was 27100 nM (active). In addition, the molecule was called inactive in assay [2], in assay [3], in assay [4], in [5], in assay [6] and in assay [7]. Moreover, the molecule was classed as inactive in assay [8], in [9], in assay [10], in [11], in assay [13] and in assay [18]. The molecule was classed as inactive in [14].

Turning to `CCN=C1C=CC(=C(c2ccc(N(CC)CC)cc2)c2ccc(N(CC)CC)cc2)c2ccccc21`, the AC50 in assay [17] was 1780 nM (active); in assay [1] it was 1230 nM (active); in assay [3], 68 nM (active); in assay [4], 76.2 nM (active); in assay [8] it was 1230 nM (active); in assay [9], 885 nM (active). In addition, in [14], the AC50 is 1860 nM (active). Moreover, the outcome in [2], in assay [5], in [6], in assay [7], in [10] and in assay [11] was inactive. For the same molecule, the molecule was called inactive in [15] and in assay [16].

As to `FC(F)(F)C(F)(F)C(F)(F)CC1CO1` (stereo unspecified), the call in [17], in assay [1], in assay [2], in assay [3], in assay [4] and in [5] was inactive. For the same molecule, the call in assay [6], in assay [7], in [8], in assay [10], in [11] and in assay [18] was inactive. Besides, the molecule was classed as inactive in assay [19], in assay [14] and in assay [16].

For the molecule `CCN(CC)c1ccc(C=O)c(O)c1`, the result in assay [17], in assay [1], in [2], in [4], in assay [5] and in assay [6] was inactive. Besides, the molecule was classed as inactive in assay [7], in [10], in assay [11], in [18], in [14] and in [16]. Moreover, the AC50 in [3] was 38100 nM (active).

For `NC(O)(C(F)(F)F)C(F)(F)F`, the molecule was called inactive in [17], in [1], in assay [2], in assay [3], in assay [4] and in assay [5]. The molecule was classed as inactive in assay [6], in assay [7], in [8], in assay [9], in [10] and in [11]. In addition, the call in [12], in assay [14] and in assay [16] was inactive.
